The source of these data is PubChem BioAssay (NCATS).

The nature of the test: qHTS profiling of the MIPE4 collection as inhibitors of Plasmodium falciparum (DD2) proliferation (Rep 2) (AID 743346). The note with it: P. falciparum Dd2 in erythrocytes, SYBR Green DNA, 72 h; at 28.5 µM unless noted. In outline: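 Erythrocytes infected with P. falciparum (0.3% parasitemia, 2.5% hematocrit) incubated with compounds 72 h at 37 C, 5% CO2. Lysis with saponin/Triton buffer containing SYBR Green I, overnight at room temperature in the dark; DNA fluorescence (485/535 nm) normalised to 0.29 uM artemisinin and DMSO.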
As to `COC(c1ccccc1)(c1ccccc1)[C@H](Oc1nc(C)cc(C)n1)C(=O)O`, the parasite growth, % of control (lower = inhibition) stood at 81.2%.

Take `NC1(c2ccc(-c3nc4ccn5c(=O)[nH]nc5c4cc3-c3ccccc3)cc2)CCC1`: the parasite growth, % of control (lower = inhibition) was 7.57%.

On to `COc1cc2c(Nc3ccc(Br)cc3F)ncnc2cc1OCC1CCN(C)CC1`, for which the parasite growth, % of control (lower = inhibition) worked out at 12.4%. Take `C#CCN[C@@H]1CCc2ccccc21`: the parasite growth, % of control (lower = inhibition) is 95.4%. In the case of `Cc1cccc(Nc2ccncc2S(=O)(=O)NC(=O)NC(C)C)c1` it was 125%; in that of `CC(C)C[C@H](NC(=O)[C@H](CCc1ccccc1)NC(=O)CN1CCOCC1)C(=O)N[C@@H](Cc1ccccc1)C(=O)N[C@@H](CC(C)C)C(=O)[C@@]1(C)CO1`, 9.09%. In the case of `O=C(O)c1cn(C2CC2)c2cc(N3CCNCC3)c(F)cc2c1=O` it was 67.8%. In the case of `CCC(C)(C)c1ccc(CC(C)CN2C[C@@H](C)O[C@@H](C)C2)cc1` (stereo partly specified) it was 39%. On to `CC(C)OC(=O)C(C(=O)OC(C)C)=C1SC=CS1`, for which the parasite growth, % of control (lower = inhibition) was 72.6%. To `CC1=CC(=O)c2ccccc2C1=O` belongs 10.3%; to `Nc1nc(=S)c2[nH]cnc2[nH]1`, 51.3%; to `COC(=O)Nc1nc2ccc(Sc3ccccc3)cc2[nH]1`, 18.7%.

`N[C@@H](C(=O)N[C@@H]1C(=O)N2C(C(=O)O)=C(Cl)CS[C@H]12)c1ccccc1`: the parasite growth, % of control (lower = inhibition) was found to be 115%.

In the case of `COc1ncnc(NS(=O)(=O)c2ccc(N)cc2)c1OC`, the parasite growth, % of control (lower = inhibition) is 99.5%. To `CN(C)CCc1c[nH]c2ccc(CS(=O)(=O)N3CCCC3)cc12` belongs 86.7%. As for `CNS(=O)(=O)CCc1ccc2[nH]cc(C3CCN(C)CC3)c2c1`, the parasite growth, % of control (lower = inhibition) was 92.8%. In the case of `CN1CCN(c2c(F)cc3c(=O)c(C(=O)O)cn4c3c2OCN4C)CC1` it was 77.3%. Take `O=c1cc(O)c(Cl)c[nH]1`: the parasite growth, % of control (lower = inhibition) came to 20.4%. In the case of `CCCN[C@H]1CCc2nc(N)sc2C1` it was 8.29%; in that of `CC(C)Cn1cnc2c(N)nc3ccccc3c21`, 32.3%. To `CCC(=O)O[C@]1(C(=O)CCl)[C@@H](C)C[C@H]2[C@@H]3CCC4=CC(=O)C=C[C@]4(C)[C@@]3(F)[C@@H](O)C[C@@]21C` belongs 8.54%. In the case of `CC(=O)Oc1ccccc1C(=O)Nc1ncc([N+](=O)[O-])s1` it was 7.18% [at 57.5 µM]. As for `C1CCC(C(CC2CCCCN2)C2CCCCC2)CC1` (stereo unspecified), the parasite growth, % of control (lower = inhibition) stood at 7.73%.

On to `Nc1[nH]c(=O)ncc1F`, for which the parasite growth, % of control (lower = inhibition) is 158%. To `Nc1nc(N)nc(-c2cc(Cl)ccc2Cl)n1` belongs 128%; to `CO[C@@]12[C@H](COC(N)=O)C3=C(C(=O)C(C)=C(N)C3=O)N1C[C@@H]1N[C@@H]12`, 6.98%; to `CNC(=O)c1cc(Oc2ccc(NC(=O)Nc3ccc(Cl)c(C(F)(F)F)c3)cc2)ccn1`, 33%. Consider `NC(=O)N1c2ccccc2CC(=O)c2ccccc21`, for which the parasite growth, % of control (lower = inhibition) amounted to 187%. `C[C@@H]1CN(c2c(F)c(N)c3c(=O)c(C(=O)O)cn(C4CC4)c3c2F)C[C@H](C)N1`: the parasite growth, % of control (lower = inhibition) turned out to be 34.1% [at 9.64 µM]. To `CS(=O)(=O)c1ccc([C@@H](O)[C@@H](CO)NC(=O)C(Cl)Cl)cc1` belongs 55.8%; to `CCc1c2c(nc3ccc(OC(=O)N4CCC(N5CCCCC5)CC4)cc13)-c1cc3c(c(=O)n1C2)COC(=O)[C@]3(O)CC`, 67.7%.
